# Measured values from the supplement of paper PMC9694430.
# Experiments:
# Test in all cases: thermal shift delta Tm vs DMSO control; higher = stronger stabilization (binding)
# Conditions in all cases: 12.5 µM; protein concentration 2 µM
# LOC_OS01G01410-cb001 = system: LOC_OS01G01410-cb001
# Outline: (§1)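 Heating from 25°C to 95°C at 0.05°C/s, fluorescence was recorded for 19.5 μl wells of 2 μM E. coli-expressed, purified rice kinase domain in 100 mM potassium phosphate pH 7.5, 150 mM NaCl, 10% glycerol and 5 × SYPRO Orange with compound in DMSO. Boltzmann fits gave melting temperatures for this differential scanning fluorimetry assay. The shift reported is the mean of three replicates against the DMSO-only protein.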
# LOC_OS01G02750-cb003 = system: LOC_OS01G02750-cb003
# Outline: as §1
# LOC_OS01G10900-cb004 = system: LOC_OS01G10900-cb004
# Outline: as §1
# LOC_OS01G13800-cb001 = system: LOC_OS01G13800-cb001
# Outline: as §1
# LOC_OS01G14860-cb001 = system: LOC_OS01G14860-cb001
# Outline: as §1
# LOC_OS01G21960-cb002 = system: LOC_OS01G21960-cb002
# Outline: as §1
# LOC_OS01G39600-cb002 = system: LOC_OS01G39600-cb002
# Outline: as §1
# LOC_OS01G48390-cb002 = system: LOC_OS01G48390-cb002
# Outline: as §1
# LOC_OS01G51400-cb002 = system: LOC_OS01G51400-cb002
# Outline: as §1
# LOC_OS01G52050-cb004 = system: T1, LOC_OS01G52050-cb004
# T1 sequence (whole entry): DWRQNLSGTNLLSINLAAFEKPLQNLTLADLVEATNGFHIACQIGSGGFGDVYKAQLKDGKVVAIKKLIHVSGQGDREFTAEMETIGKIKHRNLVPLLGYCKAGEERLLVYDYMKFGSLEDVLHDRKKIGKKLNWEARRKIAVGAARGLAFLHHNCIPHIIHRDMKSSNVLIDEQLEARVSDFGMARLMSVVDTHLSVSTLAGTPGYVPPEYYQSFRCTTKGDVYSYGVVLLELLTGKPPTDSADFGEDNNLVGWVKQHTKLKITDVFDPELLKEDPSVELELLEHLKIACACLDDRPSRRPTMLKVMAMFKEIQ
# Outline: as §1
# 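Further: purified Escherichia coli-expressed rice kinase domain construct.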
SMILES,thermal shift delta Tm (LOC_OS01G01410-cb001) [°C],thermal shift delta Tm (LOC_OS01G02750-cb003) [°C],thermal shift delta Tm (LOC_OS01G10900-cb004) [°C],thermal shift delta Tm (LOC_OS01G13800-cb001) [°C],thermal shift delta Tm (LOC_OS01G14860-cb001) [°C],thermal shift delta Tm (LOC_OS01G21960-cb002) [°C],thermal shift delta Tm (LOC_OS01G39600-cb002) [°C],thermal shift delta Tm (LOC_OS01G48390-cb002) [°C],thermal shift delta Tm (LOC_OS01G51400-cb002) [°C],thermal shift delta Tm (LOC_OS01G52050-cb004) [°C]
O=C1Cc2c([nH]c3ccc(Br)cc23)-c2ccccc2N1 [Kenpaullone],1.3,3.93,3.23,1.78,7.46,1.74,2.16,3.44,0.72,5.21
CN(C)Cc1cccc(N/C(=C2\C(=O)Nc3cc(C(N)=O)ccc32)c2ccccc2)c1,-0.11,0.69,1.98,-0.09,0.65,0.45,0.07,0.48,0.08,0.86
CN1C(=O)[C@@H](NC(=O)c2n[nH]c(Cc3ccccc3)n2)COc2ccccc21,0.8,1.65,0.07,0.83,0.52,0.05,0.62,0.43,0.45,2.47
C=CC(=O)Nc1cc(Nc2nccc(-c3cn(C)c4ccccc34)n2)c(OC)cc1N(C)CCN(C)C [Osimertinib (AZD9291)],0.41,0.94,0.45,-0.53,0.01,0.34,0.02,-0.33,0.43,0.11
"C=CC(=O)Nc1cccc(Nc2nc(Nc3ccc(N4CCN(C(C)=O)CC4)cc3OC)ncc2C(F)(F)F)c1 [Rociletinib (CO-1686, AVL-301)]",1.11,-0.18,-0.01,-0.38,0.68,0.5,-0.84,1.8,0.49,0.58
CCC[C@H](NC(=O)/C(C#N)=C/c1cccc(Br)n1)c1ccccc1 [Degrasyn (WP1130)],-2.54,-8.18,0.28,0.06,-2.02,0.19,-4.1,-0.09,-1.59,-3.54
COc1cc(OC)c(C=C2C(=O)Nc3ccccc32)c(OC)c1,0.16,0.24,1.24,0.46,0.32,0.88,0.01,0.22,0.14,-0.14
Nc1ncnc2c1c(-c1cnc3[nH]ccc3c1)nn2C1CCCC1,1.35,1.16,2.01,0.12,1.82,1.28,0.43,2.52,0.19,1.48
O=C(c1ccc(Nc2nccc(-c3cc4ccccc4s3)n2)cc1)N1CCC(N2CCCC2)CC1 [IKK-16 (IKK Inhibitor VII)],2.52,2.69,4.53,-0.34,5.72,2.79,8.28,1.72,-0.14,4.5
Cc1cnc(Nc2ccc(N3CCN(C)CC3)cc2)nc1Nc1cccc(S(=O)(=O)NC(C)(C)C)c1,1.26,0.29,0.71,0.25,1.34,2.76,6.04,1.61,0.64,3.19
C=C(C)[C@@H]1CC[C@]2(C)CC[C@]3(C)[C@H](CC[C@@H]4[C@@]5(C)CC[C@H](O)C(C)(C)[C@@H]5CC[C@]43C)[C@@H]12 [Lupeol],0.2,0.62,0.32,0.74,0.11,0.67,0.07,-0.09,-0.11,0.44
N#CC(=C(/N)Sc1ccccc1N)/C(C#N)=C(\N)Sc1ccccc1N,1.35,1.84,-0.2,0.46,0.53,0.18,1.48,0.24,0.39,2.41
CC(C)(C)c1ccc(S(=O)(=O)/C=C/C#N)cc1,-0.73,-1.97,-1.97,0.14,-0.21,1.29,-0.46,0.36,0.18,-3.59
OC(c1cc(-c2ccc(Cl)cc2)nc2ccccc12)C1CCCCN1 (stereo not given) [Vacquinol-1],0.1,1.71,0.31,1.34,0.11,1.18,-0.2,0.86,0.34,0.54
C[C@@H](Oc1cc(-c2cnn(C3CCNCC3)c2)cnc1N)c1c(Cl)ccc(F)c1Cl,2.96,1.71,1.58,-0.59,0.41,-0.27,0.93,5.62,0.05,4.57
CC(C)(C)c1nc(-c2ccc(NC(=O)Nc3cccc(C(F)(F)F)c3)c3ccccc23)c2c(N)nccn12 [kira6],0.7,9.79,0.45,1.09,1.63,2.1,1.51,1.52,0.79,5.68
CC1(COc2ccc3c(c2)ncn3-c2ccc3cccc(N4CCC(N)CC4)c3n2)COC1,1.38,7.03,1.43,-0.87,1.96,3.78,2.31,0.25,0.13,11.9
O=S(=O)(c1cccc2c(I)cccc12)N1CCCNCC1,0.23,0.79,0.56,0.43,0.67,0.53,0.27,1.35,0.24,2.58
COc1cc2ncc(-c3ccccc3)nc2cc1OC [Tyrphostin AG 1296],2.03,1.6,0.44,-0.26,0.28,0,0.47,0.55,0.63,1.69
